Screening results deposited in PubChem BioAssay by National Center for Advancing Translational Sciences (NCATS).
JMJD2A Tudor inh: qHTS Assay for Inhibitors of JMJD2A-Tudor Domain; 390,000 tested, 4.4% active; Potency, µM (highest dose often 114 µM), for inactives: at the top dose activity change, negative = inhibition, hits mostly inhibitors; AlphaScreen JMJD2A-Tudor / H3K4me3 peptide binding; AID 504339, 2011; Lysine-specific demethylase 4A (Homo sapiens), O75164; also: % is scaled to controls: 0 for no effect and ±100 for the full control effect; nearly all actives have a fitted effect of over 50% in size
HP1b binding inh: HTS for Inhibitors of HP1-beta Chromodomain Interactions with Methylated Histone Tails | Chromobox protein homolog 1 (Homo sapiens), P83916 | AlphaScreen HP1-beta / biotin-H3K9me3 peptide binding | Potency, µM (top dose mostly 114 µM), for the others: at the top dose activity change, negative = inhibition, actives largely listed as inhibitors | 390,000 tested, 0.56% active | AID 540317, 2011; also: nearly all actives have a fitted effect of over 70% in size
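HP1-beta protein (50 nM final) preincubated 30 min at room temperature with biotinylated H3(1-18)K9me3 peptide (50 nM) in PBS pH 7.4, 0.01% Tween-20, then compound added for 30 min. AlphaScreen streptavidin donor/nickel chelate acceptor beads (10 ug/mL final), 30 min dark, luminescence read.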
PLK1 PBD inh: qHTS for Inhibitors of PLK1-PDB (polo-like kinase 1 - polo-box domain): Primary Screen; Serine/threonine-protein kinase PLK1 (Homo sapiens), P53350; Plk1 PBD binding of FITC phosphopeptide, fluorescence polarization; Potency, µM, for the others: max response, negative = inhibition, usual class: inhibitors; 360,000 tested, 2.8% active; also: series mostly up to about 57 µM; % is scaled to controls: 0 for no effect and ±100 for the full control effect; nearly all actives have a fitted effect of over 65% in size
VDR inh: Inhibitors of the vitamin D receptor (VDR): qHTS; Vitamin D3 receptor (Homo sapiens), P11473; VDR-SRC2-3 peptide fluorescence polarization, 2 h; Potency, µM, inactives show max response, negative = inhibition, usual class: inhibitors; 400,000 tested, 0.93% active; also: % is scaled to controls: 0 for no effect and ±100 for the full control effect
Target sequence (P11473 whole entry, looked up): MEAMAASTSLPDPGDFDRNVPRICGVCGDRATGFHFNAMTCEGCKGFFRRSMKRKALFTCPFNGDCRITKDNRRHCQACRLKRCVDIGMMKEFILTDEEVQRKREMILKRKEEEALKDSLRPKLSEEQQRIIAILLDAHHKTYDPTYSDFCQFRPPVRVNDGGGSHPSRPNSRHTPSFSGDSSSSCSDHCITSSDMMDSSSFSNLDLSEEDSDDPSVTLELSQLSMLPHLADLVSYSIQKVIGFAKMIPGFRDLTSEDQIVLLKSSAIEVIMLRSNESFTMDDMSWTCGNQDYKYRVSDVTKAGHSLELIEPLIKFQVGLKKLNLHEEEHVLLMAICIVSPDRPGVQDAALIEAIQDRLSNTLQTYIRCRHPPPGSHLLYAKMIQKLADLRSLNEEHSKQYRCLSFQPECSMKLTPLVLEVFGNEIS
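FP read-out; VDR + SRC2-3 coactivator peptide; 23 nl compound by pintool; 2 h RT incubation; reagents held at 4 deg C, protected from light.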
G9a inh: qHTS Assay for Inhibitors of Histone Lysine Methyltransferase G9a | Histone-lysine N-methyltransferase EHMT2 (Homo sapiens), Q96KQ7 | G9a H3K9 monomethylation, AlphaScreen, 2 h | Potency, µM (series often up to 102 µM), for inactives: top-dose activity, negative = inhibition, actives largely listed as inhibitors | 350,000 tested, 8.8% active | AID 504332, 2011; also: % is scaled to controls: 0 for no effect and ±100 for the full control effect; nearly all actives have a fitted effect of over 75% in size
Target sequence (Q96KQ7 913-1193 limits assumed): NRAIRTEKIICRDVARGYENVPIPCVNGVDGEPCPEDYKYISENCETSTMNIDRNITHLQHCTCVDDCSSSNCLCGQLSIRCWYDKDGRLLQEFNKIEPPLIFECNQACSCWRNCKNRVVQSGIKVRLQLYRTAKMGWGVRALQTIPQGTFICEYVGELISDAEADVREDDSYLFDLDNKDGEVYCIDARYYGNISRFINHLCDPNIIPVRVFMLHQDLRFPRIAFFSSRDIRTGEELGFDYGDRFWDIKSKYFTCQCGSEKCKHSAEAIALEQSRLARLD
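Compounds were preincubated with 20 nM G9a for 15 min, after which biotinylated H3K9 peptide (500 nM) and SAM (20 uM) started a 2 h room-temperature reaction. Monomethylated product was quantified by antibody-based AlphaScreen chemiluminescence.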
BAZ2B block: qHTS Assay for Inhibitors of BAZ2B; Bromodomain adjacent to zinc finger domain protein 2B (Homo sapiens), Q9UIF8; AlphaScreen BAZ2B-H3K14Ac peptide displacement; Potency, µM (highest dose often 114 µM), inactives show at the top dose activity change, negative = inhibition, usual class: inhibitors; 360,000 tested, 4.4% active; also: % is scaled to controls: 0 for no effect and ±100 for the full control effect; nearly all actives have a fitted effect of over 60% in size
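AlphaScreen displacement of biotin-H3(5-23)K14Ac peptide (50 nM final) from BAZ2B (50 nM final) in PBS pH 7.4, 0.01% Tween-20; complex preformed 30 min RT, then compounds (top 110 uM) 30 min RT, beads 20 min dark.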
Active calls of the source: *; ! = a repeat was not active; [ ] = another dose, or the depositor's remark. Rows were chosen to be rich in hits. Some 11% of all compounds tested hit in one or more screens of this group. Calls follow the shape of the dose curve; as a rule, active = well fitted curve in the direction sought with a large enough effect; inconclusive = small, poorly fitted or top-dose-only effect, or another doubt; inactive = no such curve, though single readings can be large; an effect the other way counts as inactive or inconclusive. Potency is read from the fitted curve at half-maximal effect.

Screening O=C(O)c1nn(Cc2ccc(Cl)cc2Cl)c2ccccc12 returned JMJD2A Tudor inh -10%, HP1b binding inh 31%, PLK1 PBD inh -17%, VDR inh inconclusive, G9a inh 2.2µM*! and BAZ2B block 1%.
`CC(=O)N1N=C(c2cccnc2)CC1c1ccccc1O` (centres undefined) gave JMJD2A Tudor inh -11%, HP1b binding inh 9%, PLK1 PBD inh -11%, VDR inh -2%, G9a inh 4% and BAZ2B block -2%.
For CC1=NN(c2ccccc2)C(=O)C1/C=C1/C(=O)NC(=O)N(c2cccc(C)c2)C1=O (centres undefined) the results were G9a inh -19%[59 µM] and BAZ2B block inconclusive.
Screening O=C1NC(=S)NC(=O)C1c1ccccc1 returned JMJD2A Tudor inh 50µM*, HP1b binding inh inconclusive, PLK1 PBD inh 24µM* and VDR inh inconclusive.
For CC(=O)CC(=O)C1C(=O)N(C)C(=O)N(C)C1=O the results were JMJD2A Tudor inh -10%, HP1b binding inh 28%, PLK1 PBD inh inconclusive, VDR inh -21%, G9a inh -28% and BAZ2B block -10%.
For Nc1ccc(CCN2CCCC2)cc1 the results were JMJD2A Tudor inh 3%, HP1b binding inh 33%, PLK1 PBD inh 3%, VDR inh -9%, G9a inh 40µM* and BAZ2B block -19%.
`N#Cc1ccc(CN2CC3(CCNCC3)C2)cc1` gave VDR inh -16% and G9a inh -4%[12.7 µM].
Screening O=CN1CCCCC1C1CC[C@H]2CCCCN2C1 (some centres undefined) returned VDR inh -4%.
For CC(C)n1c(N2CCN(S(=O)(=O)c3cccc([N+](=O)[O-])c3)CC2)nc2ccccc21 the results were JMJD2A Tudor inh inconclusive, HP1b binding inh 20%, PLK1 PBD inh -3%, VDR inh -5% and BAZ2B block -11%.
For CCN1C[C@]2(C)CCC(OC)[C@@]34C5C[C@@H]6CC[C@@](O)(C5C(=O)O6)[C@@H](C(O)C23)[C@@H]14 (some centres undefined) the results were VDR inh 2%.
`Cc1cc(C=C2C(=O)NC(=S)NC2=O)c(C)n1-c1ccc2c(c1)OCO2` gave JMJD2A Tudor inh inconclusive, HP1b binding inh 2%, PLK1 PBD inh 2.7µM*, VDR inh 71µM*, G9a inh 11µM* and BAZ2B block inconclusive.
Screening O=C(O)C(O)(c1ccccc1)C1CCCC1 (centres undefined) returned JMJD2A Tudor inh 1%, HP1b binding inh 46%, PLK1 PBD inh 0%, VDR inh 39%, G9a inh 25µM* and BAZ2B block inconclusive.
O=C(COc1ccc2ccccc2c1)N1CCN(C2CCN(Cc3ccccc3)CC2)CC1 was read as JMJD2A Tudor inh -24%, HP1b binding inh -3%, PLK1 PBD inh -12%, VDR inh -7%, G9a inh -48% and BAZ2B block -4%.
`CC(C)(C)OC(=O)C(Br)CCBr` (centres undefined) gave VDR inh -1%.
`O=C(CCl)c1ccc(Oc2ccc(C(=O)CCl)cc2)cc1` gave VDR inh 7.1µM* and G9a inh inconclusive.
N#CC(C#N)=Cc1ccc(O)c(O)c1 was read as JMJD2A Tudor inh inconclusive, HP1b binding inh 3%, PLK1 PBD inh -6%, VDR inh 50µM*, G9a inh 8.4µM* and BAZ2B block 79µM*.
For O=C(NC(Cc1ccccc1)C(=O)N1CCC2(CC1)OCCO2)C1CCCCC1 (centres undefined) the results were JMJD2A Tudor inh -5%, HP1b binding inh 10%, PLK1 PBD inh -2%, VDR inh 1% and BAZ2B block inconclusive.
For COc1cc(OC)c(/C=C2\C(=O)Nc3ccccc32)c(OC)c1 the results were JMJD2A Tudor inh 56µM*, HP1b binding inh inconclusive, PLK1 PBD inh -14%, VDR inh -10%, G9a inh inconclusive and BAZ2B block 45µM*.
Cc1cc(C(=O)OCC(=O)Nc2ccccc2F)c(C)n1C1CC1 was read as JMJD2A Tudor inh -24%, HP1b binding inh 1%, PLK1 PBD inh -3%, VDR inh 7%, G9a inh 50µM* and BAZ2B block -39%.
Screening COC(=O)C1=CO[C@@H](C)[C@@H]2CN3CC[C@]4(C(=O)Nc5c4ccc(OC)c5OC)[C@H]3C[C@H]12 returned VDR inh -19%.
Screening CCCCCCCCCCCC[N+](C)(C)CCOc1ccccc1 returned VDR inh 32% and G9a inh 2%[59 µM].
C/C(=N\N1CCCCCC1)c1c(O)n(C)c(=O)n(C)c1=O was read as G9a inh 17%[12.7 µM] and BAZ2B block -7%.
Screening CS(=O)(=O)NNP(=O)(NNS(C)(=O)=O)NC(=O)c1ccc(Br)cc1 returned JMJD2A Tudor inh -17%, HP1b binding inh 44%, PLK1 PBD inh -5%, VDR inh 10%, G9a inh 45µM* and BAZ2B block -14%.
For CCOC(=O)C1=CC(=C2C(=O)N(CC)C(=S)N(CC)C2=O)c2ccccc2O1 the results were JMJD2A Tudor inh -26%, HP1b binding inh inconclusive, PLK1 PBD inh inconclusive, VDR inh inconclusive, G9a inh 25µM* and BAZ2B block inconclusive.
Screening CCN(CC)C(=O)Oc1ccc(Cl)c2ccccc12 returned JMJD2A Tudor inh 47%, HP1b binding inh 74%, PLK1 PBD inh -5%, VDR inh 9%, G9a inh 129% and BAZ2B block 78%.
For CCC/C=C/C=C/C(=O)OC1/C(=C/C(=O)OC)CC2CC(C(C)O)OC(=O)CC(O)CC3CC(OC(C)=O)C(C)(C)C(O)(CC4C/C(=C/C(=O)OC)CC(/C=C\C(C)(C)C1(O)O2)O4)O3 (centres undefined) the results were VDR inh -1% and G9a inh -8%[12.7 µM].
Screening CC(Cc1cccc(C(F)(F)F)c1)NCCCc1ccccc1 (centres undefined) returned VDR inh -5% and G9a inh 16%[59 µM].
For CS(=O)(=O)NNP(=O)(NNS(C)(=O)=O)NC(=O)c1ccccc1 the results were JMJD2A Tudor inh 6%, HP1b binding inh 31%, PLK1 PBD inh 4%, VDR inh -15%, G9a inh 56µM* and BAZ2B block -10%.
CN(C)[C@H]1C(=O)C(C(N)=O)=C(O)[C@]2(O)C(=O)C3=C(O)c4c(O)cccc4[C@@](C)(O)[C@H]3C[C@@H]12 was read as G9a inh 1%[21.5 µM].
